# Source: PubChem (several laboratories)
# Mtb betalactam: beta-lactam sensitization of Mtb H37Rv, H37Rv | M. tuberculosis H37Rv growth with meropenem, percent inhibition | inhibition, % at 25 µM | hit rate 0.27% among 330,000 | AID 434955, 2010; call rule not given here;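 further: growth measured after seven days incubation then overnight dye step; 0% = bacteria only wells and 100% = bacteria with antibiotic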
# GDH-TPI counter-1: GDH-TPI coupling enzyme inhibitors, primary screen, artefact control for M. tuberculosis FBA inhibitor project, biochemical, absorbance, full deck; GDH-TPI coupled enzyme counterscreen, NADH absorbance; inhibition, % at 4.8 µM; hit rate 1.2% among 360,000; AID 588335, 2011; in the data active means inhibition above about 30%;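 further: 0% = DMSO wells and 100% = wells lacking the enzyme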
# FBA Mtb inh: Mtb FBA enzyme inhibitors, primary screen, biochemical, fluorescence, strain H37Rv. Fructose-bisphosphate aldolase (Mycobacterium tuberculosis (strain ATCC 25618 / H37Rv)), …. purified M. tuberculosis FBA, fluorescence read-out. inhibition, % at 1 µM. hit rate 2.3% among 360,000. AID 588726, 2011;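 further: 0% = vehicle and 100% = reference inhibitor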
# VHR inh abs: VHR1 phosphatase inhibitors, primary screen, biochemical, absorbance, uHTS; Dual specificity protein phosphatase 3 (Homo sapiens), P51452; recombinant VHR phosphatase, pNPP absorbance; inhibition, % at 13.3 µM; hit rate 0.52% among 290,000; in the data active means inhibition above about 50%
# Target sequence (P51452 whole entry, looked up): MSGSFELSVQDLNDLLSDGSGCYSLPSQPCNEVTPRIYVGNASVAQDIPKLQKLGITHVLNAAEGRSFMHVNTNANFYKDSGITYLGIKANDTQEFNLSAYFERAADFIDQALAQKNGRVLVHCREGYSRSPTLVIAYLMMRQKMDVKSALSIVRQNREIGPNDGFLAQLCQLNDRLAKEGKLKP
# Mtb hypoxia rep: PubChem AID 1159583; M. tuberculosis hypoxia-regulated fluorescent reporter, fluorescence; fluorescence inhibition, % (no concentration beside the values); hit rate 0.1% among 300,000; in the data active means fluorescence inhibition mostly above about 23%, no sharp cut-off; inactive means mostly below about 17%
# Mtb FBA inh conf: M. tuberculosis aldolase blockers, biochemical, fluorescence, strain H37Rv, confirmation. shares compounds with FBA Mtb inh. purified M. tuberculosis FBA, fluorescence read-out. inhibition, % at 1 µM. hit rate 78% among 5,600. AID 651616, 2012;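 further: 0% = vehicle wells and 100% = reference inhibitor wells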
# GDH-TPI counter-2: GDH-TPI coupling enzyme inhibitors, artefact control for M. tuberculosis FBA inhibitor project, biochemical, fluorescence, high throughput. shares compounds with FBA Mtb inh. GDH-TPI coupled enzyme counterscreen. inhibition, % at 1 µM. hit rate 81% among 5,600. AID 652141, 2013; in the data active means inhibition above about 10%
# An asterisk follows results filed as active; . = not tested or not shown; + = active, no number. Hits are enriched below; roughly 3.6% of the tested compounds scored in any of these assays. Unless noted, no stated cut-off is given here; in the data, active means inhibition above about 27%; inactive means the rest.
SMILES,Mtb betalactam,GDH-TPI counter-1,FBA Mtb inh,VHR inh abs,Mtb hypoxia rep,Mtb FBA inh conf,GDH-TPI counter-2
CC1=CC2=NC(=O)CC(C)(C(=O)N(CC(=O)NC3CCCC3)Cc3ccc(Cl)cc3)N2C=C1 (stereo not given),-6,-4,58*,28,7,115*,122*
CC(=NNC(=O)C1CCCN1C(=O)c1ccc([N+](=O)[O-])cc1)c1ccc(Br)cc1 (stereo not given),.,.,.,.,2,.,.
CCCNC(=O)N1C2CCC1C(C(=O)OC)=C(c1ccc(C(C)=O)cc1)C2 (stereo not given),.,.,.,.,8,.,.
NC(=O)NN=CCCc1ccccc1,.,.,.,.,3,.,.
C[C@@]12C(=O)N(CCO)CC(=O)N1C(C=Cc1ccccc1)C1C(=O)N(c3ccccc3)C(=O)C12 (stereo not given in full),.,.,.,.,5,.,.
COc1ccc(NC(=O)C2Cc3c(-c4ccc5c(c4)OCO5)ccnc3O2)cc1 (stereo not given),.,-1,46*,.,.,21,12*
Cc1cccc(C2C3C(=O)N(Cc4ccccc4)C(=O)C3[C@]3(Cc4ccc(Cl)cc4)C(=O)N(c4cccc(Cl)c4)C(=O)N23)c1 (stereo not given in full),.,.,.,.,9,.,.
ON=C(c1ccc(Cl)cc1)c1ncc(C(F)(F)F)cc1Cl,.,.,.,.,11,.,.
Nc1nonc1-n1nnc(C(=O)NN=Cc2ccc(F)cc2)c1-c1ccc2c(c1)OCO2,.,.,.,.,1,.,.
CC1=CC(c2ccccc2)n2nc(NS(=O)(=O)c3ccc(C)cc3)nc2N1 (stereo not given),-1,14,49*,19,7,22,15*
Cc1cc(C)c(C#N)c(N2CCCC2)n1,1,13,30*,9,20,135*,92*
CCOc1c2ccc(C(=O)NCC34CC5CC(CC(C5)C3)C4)cc2nn1CC,-5,8,39*,-12,6,1,6
CN(C)c1nc(-c2ccccc2)cc(C(F)(F)F)c1C#N,-8,-3,7,26,3,.,.
c1ccc2c(c1)ccc1ccccc12,2,9,5,.,.,.,.
CCC(=O)Nc1ccc(C(=O)NN=Cc2cc(Br)c(OC)cc2OC)cc1,.,.,.,.,5,.,.
O=C(O)CCCNC(=O)/C(=C\C=C\c1ccccc1)NC(=O)c1ccccc1Cl,-2,20,-1,-9,-8,.,.
Cc1cccc(-c2nc(C#N)c(NCc3ccco3)o2)c1,8,5,48*,-1,.,165*,135*
CCCCn1c(NS(=O)(=O)c2ccccc2)c(S(=O)(=O)c2ccc(C)cc2)c2nc3ccccc3nc21,-1,15,4,18,-5,.,.
[O-][n+]1nc2ccccc2c2ccccc21,.,13,37*,.,0,88*,78*
Cc1ccc(-c2nnc(-c3ccc4c(c3)OCO4)o2)cc1,6,11,27*,33,-1,75*,55*
O=C1c2ccc(-c3ccc4c(c3)C(=O)N(CCCO)C4=O)cc2C(=O)N1CCCO,-2,2,36*,18,6,9,-5
CCc1cc(=O)oc2cc(C)cc(OCC(=O)NC(Cc3ccc(Cl)cc3)C(=O)O)c12 (stereo not given),0,2,61*,17,.,44*,43*
C=CCNC(=O)C(C#N)c1nc2ccccc2nc1N1CCCCCC1 (stereo not given),64,15,41*,10,-6,+,+
c1ccc2c(-c3nc4ccccc4[nH]3)cccc2c1,.,0,107*,.,.,80*,42*
CC(=NN=C(N)N)c1cc(Cl)ccc1Cl,.,.,.,.,-6,.,.
COc1ccc(N2CC(C(=O)N[C@@H](C)C(=O)NC3CCCCC3)CC2=O)cc1 (stereo not given in full),-6,2,6,9,5,.,.
CCCNC1CCc2nc(N)sc2C1 (stereo not given),.,.,.,.,2,.,.
COc1ccc2oc(C(=O)OCC(=O)NCCc3ccc(S(N)(=O)=O)cc3)c(C)c2c1,-2,8,38*,.,-6,+,184*
CC(C)Sc1nc(NCc2ccco2)c2c3c(sc2n1)COC(C)(C)C3,41,9,85*,26,-8,+,+
